# A selection: hits, their analogues and other compounds. The true share with any hit is near 10%.
# CtBP-E1A inh: qHTS Assay for Inhibitors of the CtBP/E1A Interaction; CtBP / adenovirus E1A interaction (AlphaScreen); AlphaScreen GST-E1A/His-CtBP binding, 1536-well; hits give low values; activity change, % (no concentration beside the values); hit rate 0.49% among 340,000; in the data active = activity change below about -65%; inconclusive = mostly about -30% to -63%; note: % is set by controls: 0 for no effect and ±100 for the full control effect
#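 GST-E1A and His-tagged CtBP (125 nM each as 5X stock) were preincubated with pin-transferred compound for 2 h at 37 °C in the dark, then glutathione donor and nickel acceptor beads were added for 1 h before AlphaScreen reading.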
# Six1-Eya2 inh: qHTS Assay for Inhibitors of the Six1/Eya2 Interaction; Homeobox protein SIX1 (Homo sapiens) + Protein phosphatase EYA2 (Homo sapiens), …; AlphaScreen GST-Six1/His-Eya2 binding, biochemical; hits give low values; activity change, % (concentration not given with the values); hit rate 0.56% among 360,000; in the data active = activity change below about -65%; inconclusive = mostly about -30% to -63%; note: % is set by controls: 0 for no effect and ±100 for the full control effect
#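 AlphaScreen luminescence read after one hour at 37 °C in darkness. Pin-transferred compounds met GST-Six1 and His-Eya2 protein (5X stock 250 nM/500 nM) plus glutathione donor and Ni-chelate acceptor beads (5X, 50 ug/mL).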
# JMJD2A Tudor: qHTS Assay for Inhibitors of JMJD2A-Tudor Domain; Potency, µM (highest dose often 114 µM), for the others: at the highest dose activity change, negative = inhibition, most hits filed as inhibitors; hit rate 4.4% among 390,000; AlphaScreen JMJD2A-Tudor / H3K4me3 peptide binding; Lysine-specific demethylase 4A (Homo sapiens), O75164; note: potency is the fitted concentration of half-maximal effect; % is set by controls: 0 for no effect and ±100 for the full control effect; nearly all actives have a fitted effect of over 50% in size
# HP1b binding inh: HTS for Inhibitors of HP1-beta Chromodomain Interactions with Methylated Histone Tails. Chromobox protein homolog 1 (Homo sapiens), P83916. AlphaScreen HP1-beta / biotin-H3K9me3 peptide binding. Potency, µM (doses to about 114 µM), inactives show at the highest dose activity change, negative = inhibition, usual class: inhibitors. hit rate 0.56% among 390,000. AID 540317, 2011; note: potency is the fitted concentration of half-maximal effect; nearly all actives have a fitted effect of over 70% in size
# Target sequence (P83916 whole entry, looked up): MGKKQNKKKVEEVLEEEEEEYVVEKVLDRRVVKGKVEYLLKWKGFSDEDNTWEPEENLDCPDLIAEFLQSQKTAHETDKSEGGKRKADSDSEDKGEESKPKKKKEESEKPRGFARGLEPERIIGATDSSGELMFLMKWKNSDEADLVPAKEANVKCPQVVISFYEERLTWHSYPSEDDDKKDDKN
#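 HP1-beta protein (50 nM final) preincubated 30 min at room temperature with biotinylated H3(1-18)K9me3 peptide (50 nM) in PBS pH 7.4, 0.01% Tween-20, then compound added for 30 min. AlphaScreen streptavidin donor/nickel chelate acceptor beads (10 ug/mL final), 30 min dark, luminescence read.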
# BAZ2B inh: qHTS Assay for Inhibitors of BAZ2B. AlphaScreen BAZ2B-H3K14Ac peptide displacement. hit rate 4.4% among 360,000. Potency, µM (doses to about 114 µM), without a hit: at the highest dose activity change, negative = inhibition, usual class: inhibitors. AID 504333, 2011; note: potency is the fitted concentration of half-maximal effect; % is set by controls: 0 for no effect and ±100 for the full control effect; nearly all actives have a fitted effect of over 60% in size
#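 In this displacement format the biotinylated H3(5-23) peptide acetylated at Lys14 serves as ligand at 50 nM, with BAZ2B at 50 nM in PBS pH 7.4 containing 0.01% Tween-20. Donor and acceptor beads are 10 ug/mL final.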
# G9a inh: qHTS Assay for Inhibitors of Histone Lysine Methyltransferase G9a | G9a H3K9 monomethylation, AlphaScreen, 2 h | Potency, µM (top dose mostly 102 µM), for the others: top-dose activity, negative = inhibition, most hits filed as inhibitors | hit rate 8.8% among 350,000 | AID 504332, 2011; note: potency is the fitted concentration of half-maximal effect; % is set by controls: 0 for no effect and ±100 for the full control effect; nearly all actives have a fitted effect of over 75% in size
# Target sequence (Q96KQ7 913-1193 limits assumed): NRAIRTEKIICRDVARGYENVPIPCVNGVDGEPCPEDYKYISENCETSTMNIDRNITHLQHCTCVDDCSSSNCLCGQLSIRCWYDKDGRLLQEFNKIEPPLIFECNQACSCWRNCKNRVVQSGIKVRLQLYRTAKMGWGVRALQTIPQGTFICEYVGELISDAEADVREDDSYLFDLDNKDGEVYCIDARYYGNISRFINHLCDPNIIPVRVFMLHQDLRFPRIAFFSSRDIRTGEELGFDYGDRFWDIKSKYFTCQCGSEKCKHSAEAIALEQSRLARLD
#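 Signal arises when biotinylated H3K9 peptide, once monomethylated, bridges streptavidin donor and antibody-captured acceptor beads. Enzyme at 20 nM was preincubated 15 min with test compounds; peptide 500 nM and SAM 20 uM then reacted for 2 h.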
# Numbers without * were called inactive; ? = inconclusive; nt = no result given; ! = not active in a repeat; [ ] = another dose, or the depositor's remark. Unless noted, calls come from the whole dose curve; as a rule, active = well fitted inhibition curve with a large enough effect; inconclusive = small, poorly fitted or top-dose-only effect; inactive = no such curve, though single readings can be large or run the other way.
SMILES,CtBP-E1A inh,Six1-Eya2 inh,JMJD2A Tudor,HP1b binding inh,BAZ2B inh,G9a inh
COc1cc(OC)c(NC(=O)C2CC(=O)N(c3ccc4c(c3)OCCO4)C2)cc1Cl (configuration not stated),-7,-17,-24%,-8%,4%,45µM*
COc1ccccc1C1/C(=C(\O)c2ccc3c(c2)OCCO3)C(=O)C(=O)N1Cc1cccnc1 (configuration not stated),nt,-2,50µM*,1%[57 µM],?,?
O=C(COc1coc(CN2CCCc3ccccc32)cc1=O)Nc1ccc([N+](=O)[O-])cc1,-16,-4,-18%,8%,-9%,11µM*
CCS(=O)(=O)N1CCc2cc(C(=O)Nc3ccc(OC)cc3OC)ccc21,nt,nt,-28%,10%,-15%,-10%[59 µM]
Cc1ccc(NS(=O)(=O)c2cc3c(cc2F)NC(=O)CC3)cc1Cl,nt,nt,-24%,nt,nt,nt
CCC1CCCCN1CCCNC(=O)c1c(O)nc2ccccn2c1=O (configuration not stated),4,1,-9%,23%,-17%,79µM*
O=C1C(NS(=O)(=O)c2cccs2)=C(N2CCN(c3ccccc3)CC2)C(=O)c2ccccc21,-22,-22,28µM*,?,5.6µM*,3.2µM*
N#CC1=C2SCC(O)(c3ccccc3)N2C(=O)CC1c1cccs1 (configuration not stated),-4,-22,-29%,-5%,?,50µM*
COc1ccc2nc(N(Cc3cccnc3)C(=O)c3ccc(Cl)cc3)sc2c1,nt,nt,-13%,9%,-3%,8%[59 µM]
COCCCNC(=O)CCC(=O)N1Cc2ccccc2Oc2ncccc21,nt,nt,5%,41%,11%[57.1 µM],2%[59 µM]
Cc1ccc(O)c(NC2=C(Cl)C(=O)N(Cc3ccccc3)C2=O)c1,-10,-15,4µM*,16µM*,45µM*,6.3µM*
CC(C)(C)OC(=O)NCc1nnc(-c2nc3ccccc3[nH]2)o1,nt,nt,-32%,nt,nt,nt
O=C(C(c1ccccc1)c1ccccc1)N1CCN(Cc2ccccn2)CC1,0,8,4µM*,?,56µM*,?
COc1cc(Br)cc(/C=N/N(CCO)C2=NS(=O)(=O)c3ccccc32)c1OC,?,-30,-13%,3%,-18%,-1%
COc1ccc(N2CCN(C(=O)CN3C(=O)CSc4c3c(C)nn4-c3ccccc3)CC2)cc1,nt,nt,-18%,60%,-13%,-26%[59 µM]
NC(=O)C[C@@H]1NC(=O)[C@H](CCC(=O)O)NC(=O)c2cc([N+](=O)[O-])cc(I)c2OCC[C@@H](C(N)=O)NC1=O,6,-2,-26%,6%,-35%,28µM*
CCCOc1ccc(CNC(=O)c2cc3ccccn3n2)cc1,nt,nt,-20%,26%,0%,9%[59 µM]
Cc1cc(C)c2c(c1)c(C)cc1nnc(SCC(=O)c3ccc(F)cc3)n12,nt,nt,-3%,64%,-13%,-44%[59 µM]
COc1ccc(O[C@H]2C=C[C@@H](c3ccccc3)O[C@@H]2COC(=O)CCC(C)=NO[C@@H]2O[C@H](COC(C)=O)[C@@H](OC(C)=O)[C@H](OC(C)=O)[C@H]2OC(C)=O)cc1,nt,nt,nt,nt,-13%,50µM*
CCOc1ccccc1NC(=O)CN1C=NS(=O)(=O)c2ccccc21,nt,nt,-28%,27%,1%,4%[59 µM]
O=C1CN(S(=O)(=O)c2ccc3c(c2)OCCO3)CCN1S(=O)(=O)c1c(F)cccc1F,nt,nt,-16%,nt,nt,nt
Cc1ccsc1/C=C1/SC(=O)N(CC(=O)N2CCOCC2)C1=O,0,-5,-2%,38%,-24%,13%
c1ccc(CNc2ncnc3ccccc23)cc1,13,5,-4%,42%,-10%,8%[59 µM]
CC(C)(C)c1ccc(C(=O)NCC(=O)OCc2cc(=O)n3nc(C4CC4)sc3n2)cc1,nt,nt,-30%,16%,-6%,30%[59 µM]
CCOC(=O)N1CCN(/[N+]([O-])=N/Oc2ccc([N+](=O)[O-])cc2[N+](=O)[O-])C(C)C1 (configuration not stated),nt,nt,-9%,25%,nt,nt
SMILES,CtBP-E1A inh,Six1-Eya2 inh,JMJD2A Tudor,HP1b binding inh,BAZ2B inh,G9a inh
O=C(Nc1cccc(F)c1)C1CCN(S(=O)(=O)c2cccc3nsnc23)CC1,nt,nt,-30%,0%,nt,-17%[59 µM]
CC(=O)c1ccc2c(c1)Nc1ccccc1S2,1,6,-7%[57.1 µM],-1%,4%,2.8µM*
Cc1ccc(NC(=O)Cn2c(=O)c3cc(Cl)ccc3n3nncc23)cc1,nt,nt,-14%,19%,3%,8%[59 µM]
CS(=O)(=O)C1=NN2C(=N)/C(=C\c3ccc(OC(=O)c4ccco4)cc3)C(=O)N=C2S1,nt,7,-11%,26%,50µM*,45µM*
CCC(=O)N1CCc2cc(Br)cc(S(=O)(=O)N3CCC(C(=O)N(CC)CC)CC3)c21,nt,nt,-7%,19%,-2%,7%[59 µM]
CCOc1ccc(/C=C(\C#N)C(=O)Nc2sc3c(c2C(=O)OC)CCC3)cc1OC,nt,nt,-9%,55%,29%,46%[59 µM]
Cc1ccc(-c2csc3ncnc(OCC(=O)NC(=O)NCc4ccco4)c23)cc1,0,-11,-34%,13%,?,56µM*
CCOc1ccc(C2/C(=C(\O)c3ccc4c(c3)OCCO4)C(=O)C(=O)N2Cc2cccnc2)cc1OCC (configuration not stated),6,3,-24%,-8%,50µM*,nt
Cc1nc2ccc(S(=O)(=O)NCC(=O)Nc3ccc(F)cc3F)cc2s1,nt,nt,1%,56%,18%,15%[59 µM]
CCC1Oc2ccc(C)cc2N(CC(=O)NCCc2ccccc2)C1=O (configuration not stated),nt,nt,-9%,-6%,1%,0%[59 µM]
Cc1ccc(NC2CCCN(C(=O)CCN3CCCCO3)C2)cc1C (configuration not stated),9,-2,-7%,15%,-29%,32µM*
CC(=O)Nc1ccc(NC(=O)c2nc(S(=O)(=O)Cc3cccc(C)c3)ncc2Cl)cc1,-3,-10,-25%,-4%[57 µM],-22%,45µM*
CCOC(=O)Nc1sc2c(c1C#N)CCC(C)C2 (configuration not stated),2,-2,5%,20%,14%,-3%[59 µM]
Cc1ccc(-c2cc3c(n2-c2ccc(C)cc2)CC(C)(C)CC3=O)cc1,nt,nt,?,14%,-14%,-41%[59 µM]
C/C(Cn1cnc([N+](=O)[O-])n1)=N\NC(=O)c1ccc(F)cc1,3,-2,-16%,37%,-2%,20µM*
CC(C)CCOc1ccc(/C=N/N2C(=O)CSC2=S)cc1,?,-20,-34%,21%,-20%,-4%
CC1CCc2c(C(=O)Nc3cccc(-c4nn[nH]n4)c3)csc2C1 (configuration not stated),-19,-8,-26%,19%,-28%,50µM*
O=C(COC(=O)C1CCN(S(=O)(=O)c2c(Cl)cccc2Cl)CC1)NCc1ccco1,0,16,-21%,1%,-9%,50µM*

# Compound activity from PubChem BioAssay.
